From PubChem BioAssay (NCATS) come the findings set out here.

The nature of test [1]: Cellular Toxicity (caspase-3) BJ (AID 658).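 Also: cells exposed to compound for 16 hours; 0% = DMSO basal and 100% = 10 µM staurosporine.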 The gist of the method: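 Luminescent aminoluciferin-substrate cleavage reports caspase 3/7 activity in normal human BJ fibroblasts after 16 hr compound exposure at 37 °C. Normalized to DMSO (basal) and 10 uM staurosporine (100%); AC50 from Hill fit of concentration-response.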
Test [2] in a line: Cellular Toxicity (caspase-3) MRC-5 (AID 659).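 Also: cells exposed to compound for 16 h at 37 °C; 0% = DMSO basal and 100% = 10 µM staurosporine.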 The gist of the method:
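Luminescence from caspase-cleaved aminoluciferin substrate (Caspase-Glo 3/7, 1 hr RT) reports caspase 3/7 activity in MRC-5 lung fibroblasts after 16 hr compound exposure. Normalized to DMSO basal and 10 uM staurosporine as 100%; AC50 from Hill fits.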

Test [3] is described as follows: Cellular Toxicity (caspase-3) Mesangial (AID 660).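 Also: combined caspase 3 and 7 activity read by Caspase-Glo luminescence; cells exposed to compound for 16 h before the caspase read.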 The conditions noted are these: Potency: caspase-3 activation. A digest of the protocol:
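Concentration-response qHTS: compound-induced rise in caspase 3/7 luminescence in human mesangial cells after 16 h, normalized to DMSO and 100 uM tamoxifen controls.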

The nature of test [4]: Cellular Toxicity (caspase-3) SK-N-SH (AID 661).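 Also: cells exposed to compound for 16 hours; 0% = DMSO basal and 100% = 10 µM staurosporine.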 The gist of the method: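 Caspase 3/7 activation is measured as a luminescence increase from aminoluciferin released by substrate cleavage in SK-N-SH cells after 16 hr compound treatment; values are AC50 from concentration-response curves.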
Test [5] in a line: Cellular Toxicity (caspase-3) H-4-II-E (AID 663).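 Also: cells exposed to compound for 16 hr before readout.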 The following applies: H-4-II-E rat hepatoma, scaled: DMSO 0%, 100 µM tamoxifen 100%; at 92.2 µM (top of the series). A digest of the protocol:
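Luminescence from caspase-cleaved aminoluciferin substrate, read 20 min after reagent addition, reports caspase 3/7 activation in rat H-4-II-E cells after 16 hr compound exposure. Normalized to DMSO (basal) and 100 uM tamoxifen (100%); AC50 from Hill fits.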

Test [6] can be described thus: Cellular Toxicity (caspase-3) Hek293 (AID 664).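 Also: cells exposed to compound for 16 h at 37 °C before readout.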 The conditions noted are these: HEK293 caspase-3 activation, DMSO = 0%, 100 µM tamoxifen = 100%; at 92.2 µM (top of the series). The gist of the method: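 Activation of caspase-3/7 is measured as increased luminescence from cleaved peptide-aminoluciferin substrate in HEK293 cells treated 16 hours at 37 °C. AC50 values come from Hill-equation fits of concentration-response data.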

Test [7] is described as follows: Cellular Toxicity (caspase-3) N2a (AID 665).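 Also: compound exposure lasted 16 h at 37 °C before readout.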 The following applies: Potency: caspase-3 activation. The gist of the method: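 Plated mouse neuroblastoma N2a cells received titrated compounds for 16 h in complete medium. Caspase activity was then detected with a peptide-aminoluciferin luminescent reagent.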
Test [8] can be described thus: Cellular Toxicity (caspase-3) NIH 3T3 (AID 666).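 Also: 0% = DMSO basal and 100% = 100 µM tamoxifen stimulation.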 The gist of the method:
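Concentration-response qHTS in NIH 3T3 mouse fibroblasts scores caspase-3/7 activation as rising luminescence after 16 hr compound exposure. Signals are scaled between DMSO-only and 100 uM tamoxifen.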

A short description of test [9]: Cellular Toxicity (caspase-3) Renal Proximal Tubule (AID 667).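 Also: cells exposed to compound for 16 hours at 37 °C before detection; 0% = DMSO basal and 100% = 10 µM staurosporine.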 The conditions noted are these: Potency: caspase-3 activation. The gist of the method:
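Freshly isolated primary rat kidney proximal tubule cells, 1000/well, treated 16 hr at 37 °C, then Caspase-Glo 3/7 luminescence after 1 hr. Normalized to DMSO and 10 uM staurosporine; AC50 from Hill fit.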

The target in test [10] is Cytochrome P450 3A4 (Homo sapiens) (UniProt P08684). Kind of test: qHTS Assay for Inhibitors and Substrates of Cytochrome P450 3A4 (AID 884). Also: nearly all actives have a fitted effect of over 50% in size. Also: potency is read from the fitted curve at half-maximal effect. A digest of the protocol:
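20 nM human CYP3A4 with 25 uM Luciferin-PPXE (at KM) in 200 mM KPO4, preincubated 10 min with compound; NADPH regeneration started a 60 min RT reaction. Luciferin detected by luminescence, normalized to 57 uM ketoconazole as full inhibition.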
(Quantitative high-throughput screening tests each substance at several concentrations.)

Test [11] in a line: Confirmation and Secondary Assay for Modulators of Hemoglobin Beta Chain Splicing at IVS2 654 locus (AID 910).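 Also: per-well total GFP intensity by laser scanning cytometry after 2-day treatment; % of control where 0% means no effect.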 The gist of the method:
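HeLa cells stably carrying EGFP interrupted by mutant beta-globin IVS2-654 intron (CMV-driven) were treated with compound for 2 days at 37C; corrected splicing was scored as total peak GFP intensity per well (488 nm excitation, 500-520 nm emission).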

The target of test [12] is Cytochrome P450 3A4 (Homo sapiens) (UniProt P08684). Nature of the test: qHTS Assay for Activators of Cytochrome P450 3A4 (AID 885). Also: nearly all actives have a fitted effect of over 65% in size. A digest of the protocol:
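Quantitative HTS format: compounds preincubated with 20nM human CYP3A4 and Luciferin-PPXE substrate at KM, reaction started by NADPH regeneration, stopped after 60 min, luciferase luminescence read 20 min later.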

For test [13], the target named is Cytochrome P450 2C9 (Homo sapiens) (UniProt P11712). Kind of test: qHTS Assay for Inhibitors and Substrates of Cytochrome P450 2C9 (AID 883). Also: nearly all actives have a fitted effect of over 60% in size. Also: potency is read from the fitted curve at half-maximal effect. A digest of the protocol:
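CYP2C9 deoxyluciferin hydroxylation, 37C, 60 min with NADPH regeneration; 10nM enzyme, 100uM Luciferin-H (KM). Glo detection reagent stopped reaction; luminescence normalized to sulphaphenazole (57uM) full inhibition.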

For test [14], the target named is Cytochrome P450 2D6 (Homo sapiens) (UniProt P10635). Nature of the test: qHTS Assay for Inhibitors and Substrates of Cytochrome P450 2D6 (AID 891).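 Also: luciferin methyl ether substrate demethylated by CYP2D6 with NADPH regeneration; % is scaled to controls: 0 for no effect and ±100 for the full control effect; nearly all actives have a fitted effect of over 60% in size.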 A digest of the protocol: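 Human CYP2D6 (5 nM) with 30 uM Luciferin-ME EGE (at Km) in 100 mM KPO4, compound preincubated 10 min, then NADPH regeneration system for 60 min at room temperature. Luciferin read by luminescence; normalized to 1.43 uM quinidine.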

The target of test [15] is Cytochrome P450 2C19 (Homo sapiens) (UniProt P33261). Kind of test: qHTS Assay for Inhibitors and Substrates of Cytochrome P450 2C19 (AID 899). Also: nearly all actives have a fitted effect of over 60% in size. Also: potency is read from the fitted curve at half-maximal effect. The gist of the method:
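In 50mM KPO4, the reaction held 5nM enzyme and KM-level (10uM) Luciferin-H EGE; it ran 60 min at 37C after NADPH regeneration and a 10 min compound preincubation. Luminescence values were scaled to 57uM ketoconazole as complete inhibition.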

In test [16] the target is Guanine nucleotide-binding protein G(i) subunit alpha-1 (Homo sapiens) (UniProt P63096). Kind of test: qHTS Assay for Inhibitors of RGS12 GoLoco Motif Activity (Green Fluorophore) (AID 879).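 Also: 0% = labeled peptide with Gαi1 and full inhibition = labeled peptide alone without protein; negative values mean loss of peptide binding seen as reduced polarization.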 A digest of the protocol:
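Fluorescence polarization assay: 50 nM Gαi1 with 10 nM FITC-labeled RGS12 GoLoco peptide in 10 mM Tris pH 7.5, 150 mM NaCl, 0.1 mM GDP, 0.05% NP40, 10 min at room temperature with compound.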

Each structure is given as a SMILES string. A number with no mark means an inactive call. Records with an inconclusive call do not appear. The source made the active and inactive calls. Calls follow the shape of the dose curve; as a rule, active = well fitted curve in the direction sought with a large enough effect; inconclusive = small, poorly fitted or top-dose-only effect, or another doubt; inactive = no such curve, though single readings can be large; an effect the other way counts as inactive or inconclusive.

Sequence of Cytochrome P450 3A4 (Homo sapiens) (P08684 whole entry, looked up): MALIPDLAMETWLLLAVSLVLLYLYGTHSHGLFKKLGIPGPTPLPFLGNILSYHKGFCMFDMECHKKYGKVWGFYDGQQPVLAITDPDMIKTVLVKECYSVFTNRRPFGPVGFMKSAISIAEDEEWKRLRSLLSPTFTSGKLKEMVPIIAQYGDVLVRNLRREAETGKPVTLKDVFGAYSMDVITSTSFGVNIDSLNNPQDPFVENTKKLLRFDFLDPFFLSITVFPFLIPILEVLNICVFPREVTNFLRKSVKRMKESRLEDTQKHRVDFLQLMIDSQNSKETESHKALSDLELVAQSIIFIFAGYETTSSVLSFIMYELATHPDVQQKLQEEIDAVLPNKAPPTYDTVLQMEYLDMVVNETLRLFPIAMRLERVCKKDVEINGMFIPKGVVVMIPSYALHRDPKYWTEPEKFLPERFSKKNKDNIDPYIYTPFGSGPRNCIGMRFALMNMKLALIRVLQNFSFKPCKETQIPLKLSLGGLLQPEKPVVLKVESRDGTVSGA
Sequence of Cytochrome P450 2C9 (Homo sapiens) (P11712 whole entry, looked up): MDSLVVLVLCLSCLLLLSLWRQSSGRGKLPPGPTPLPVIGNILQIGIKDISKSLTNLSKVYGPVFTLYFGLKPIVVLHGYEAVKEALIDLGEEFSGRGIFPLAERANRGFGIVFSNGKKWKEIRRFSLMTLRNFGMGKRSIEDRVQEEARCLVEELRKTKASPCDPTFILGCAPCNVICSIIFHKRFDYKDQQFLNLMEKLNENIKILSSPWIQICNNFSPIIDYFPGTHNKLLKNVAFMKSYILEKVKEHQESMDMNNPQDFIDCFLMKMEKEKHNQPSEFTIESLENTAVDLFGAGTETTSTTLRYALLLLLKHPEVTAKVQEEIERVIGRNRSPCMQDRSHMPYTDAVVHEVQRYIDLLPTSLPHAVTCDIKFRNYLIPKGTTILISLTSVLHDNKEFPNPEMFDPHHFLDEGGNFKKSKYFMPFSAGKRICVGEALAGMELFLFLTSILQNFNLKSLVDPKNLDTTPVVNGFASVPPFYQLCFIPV
Sequence of Cytochrome P450 2C19 (Homo sapiens) (P33261 whole entry, looked up): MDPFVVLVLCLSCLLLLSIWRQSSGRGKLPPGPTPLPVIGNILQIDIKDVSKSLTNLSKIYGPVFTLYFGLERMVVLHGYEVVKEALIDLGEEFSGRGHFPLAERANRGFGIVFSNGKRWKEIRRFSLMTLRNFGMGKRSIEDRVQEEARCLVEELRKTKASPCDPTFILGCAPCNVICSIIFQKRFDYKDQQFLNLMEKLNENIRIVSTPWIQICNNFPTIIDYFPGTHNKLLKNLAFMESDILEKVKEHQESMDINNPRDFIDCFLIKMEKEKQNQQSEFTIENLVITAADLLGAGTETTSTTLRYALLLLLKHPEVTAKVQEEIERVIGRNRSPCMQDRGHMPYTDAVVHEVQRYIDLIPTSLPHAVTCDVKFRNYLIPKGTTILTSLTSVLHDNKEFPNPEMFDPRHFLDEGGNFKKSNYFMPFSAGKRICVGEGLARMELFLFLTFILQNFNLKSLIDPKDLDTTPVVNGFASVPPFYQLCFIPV
Sequence of Guanine nucleotide-binding protein G(i) subunit alpha-1 (Homo sapiens) (P63096 whole entry, looked up): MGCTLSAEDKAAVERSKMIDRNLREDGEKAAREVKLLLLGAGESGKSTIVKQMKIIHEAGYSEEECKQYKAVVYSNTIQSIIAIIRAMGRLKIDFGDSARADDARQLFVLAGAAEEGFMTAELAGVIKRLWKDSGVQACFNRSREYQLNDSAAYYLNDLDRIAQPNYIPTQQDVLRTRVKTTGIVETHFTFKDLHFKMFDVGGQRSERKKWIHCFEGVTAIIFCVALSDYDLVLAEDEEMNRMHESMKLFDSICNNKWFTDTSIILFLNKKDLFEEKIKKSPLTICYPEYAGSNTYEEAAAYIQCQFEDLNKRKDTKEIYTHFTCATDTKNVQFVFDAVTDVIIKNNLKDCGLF
Sequence of Cytochrome P450 2D6 (Homo sapiens) (P10635 whole entry, looked up): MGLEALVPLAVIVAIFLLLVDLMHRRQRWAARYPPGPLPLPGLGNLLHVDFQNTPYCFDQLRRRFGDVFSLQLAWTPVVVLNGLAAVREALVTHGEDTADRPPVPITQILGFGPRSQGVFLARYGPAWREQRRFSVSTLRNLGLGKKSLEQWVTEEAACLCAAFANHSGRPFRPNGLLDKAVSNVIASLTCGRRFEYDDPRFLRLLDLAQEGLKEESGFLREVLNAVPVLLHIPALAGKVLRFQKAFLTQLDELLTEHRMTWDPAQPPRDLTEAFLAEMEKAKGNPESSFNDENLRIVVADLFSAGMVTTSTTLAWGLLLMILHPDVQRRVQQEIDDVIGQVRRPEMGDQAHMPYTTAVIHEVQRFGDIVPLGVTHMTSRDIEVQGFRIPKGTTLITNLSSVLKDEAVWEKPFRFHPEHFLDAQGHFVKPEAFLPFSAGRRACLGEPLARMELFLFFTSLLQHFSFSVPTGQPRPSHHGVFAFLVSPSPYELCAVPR

Consider `Nc1nc2ccc([N+](=O)[O-])cc2s1`, for which the call in [1] and in test [2] was inactive. Further, the Potency result in test [3], in test [4], in test [7], in test [8] and in test [9] was “inactive” each time. The caspase-3 activation in test [5] was -1.1%; in [6] it was -4.39%.

Turning to `O=C(O)c1cc(O)c(O)c(O)c1`, the compound was classed as inactive in test [1], in [2] and in test [11]. In addition, the Potency entry in test [3], in test [4], in test [7], in [8], in [9] and in test [10] was “inactive” in each case. Besides, the caspase-3 activation in test [5] is -0.904%; in test [6], -9.64%.

As to `CC(C)NCC(O)COc1cccc2ccccc12` (stereo not drawn), the compound was called inactive in test [1], in [2] and in [11]. Also, the Potency entry in test [3], in test [4], in test [7], in test [8], in test [9] and in test [10] was “inactive” each time. Further, the figures for the caspase-3 activation in [5] and in test [6] were 12.6% and 0.268%, respectively.

Turning to `O=C(O)/C=C\C(=O)O`, the compound was classed as inactive in test [1] and in test [2]. For the same compound, the Potency entry in test [3], in test [4], in test [7], in test [8], in [9] and in [10] was “inactive” each time. Moreover, the values for the caspase-3 activation in [5] and in test [6] were 0.648% and -1.35%, respectively.

Consider `COc1cc(CNC(=O)CCCC/C=C/C(C)C)ccc1O`, for which the call in test [1], in [2] and in test [11] was inactive. In addition, the Potency entry in test [3], in [4], in test [7], in test [8], in [9] and in test [12] was “inactive” in each case. Besides, the caspase-3 activation in [5] was 1.09%; in test [6] it was 0.218%. The Potency in test [10] was 2.51 µM (active).

With `Oc1ccccc1O`, the outcome in test [1] and in [2] was inactive. The Potency result in test [3], in test [4], in test [7], in [9], in test [13] and in test [14] was “inactive” throughout. The Potency result in [15] was “inactive”. Further, the caspase-3 activation in test [6] is 7.91%.

`CN(C)CCC(c1ccc(Cl)cc1)c1ccccn1` (stereo not drawn): the compound was called inactive in test [1] and in [2]. Besides, the Potency entry in [3], in test [4], in test [7], in [8], in test [9] and in test [10] was “inactive” each time. Moreover, the caspase-3 activation is 1.63% in [5] and 1.34% in [6].

`Nc1ccc(O)c(C(=O)O)c1`: the compound was classed as inactive in test [1] and in [2]. Moreover, the Potency result in test [3], in [4], in test [7], in test [8], in test [9] and in test [12] was “inactive” in each case. In addition, the caspase-3 activation in test [5] is -0.695%; in [6], 0.369%. Moreover, the Potency in test [15] is 5.01 µM (active).

Take `Cn1cc(C2=C(c3ccc(Cl)cc3Cl)C(=O)NC2=O)c2ccccc21`: the compound was classed as inactive in test [16]. Further, the figures for the Potency in [13] and in [10] were 10 µM (active) and 2 µM (active), respectively. The Potency entry in test [12] is “inactive”.
